Assay results: the supplement of paper PMC6555819

Key:
Test in all cases: PBM binding z-score (relative to random genomic background probes); higher = stronger binding; sequences stand for … in GC…GCGATTGACAGCGTAGAATGAAGG
[1] = test system: FXR:RXRa (NR concentration 270 nM, RXRa partner concentration 90 nM)
Outline: (§1)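 Random background probes are the reference for binding z-scores. These scores derive from regression-normalized fluorescence on custom Agilent 4×180K protein-binding microarrays incubated 1 h with ligand-free nuclear receptor dimers. Binding was detected with antibodies against each partner (one per run).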

[2] = test system: LXRa:RXRa (NR concentration 270 nM, RXRa partner concentration 90 nM)
Outline: as §1

[3] = test system: LXRa homodimer (NR concentration 270 nM)
Outline: as §1

[4] = test system: LXRb:RXRa (NR concentration 270 nM, RXRa partner concentration 90 nM)
Outline: as §1

[5] = test system: LXRb homodimer (NR concentration 270 nM)
Outline: as §1

[6] = test system: PPARa:RXRa (NR concentration 270 nM, RXRa partner concentration 90 nM)
Outline: as §1

[7] = test system: PPARg:RXRa (NR concentration 180 nM, RXRa partner concentration 90 nM)
Outline: as §1

[8] = test system: PPARg:RXRa 270nM:90nM, anti-RXR (NR concentration 270 nM, RXRa partner concentration 90 nM)
Outline: as §1

[9] = test system: PPARg:RXRa 30nM:10nM, anti-RXR (NR concentration 30 nM, RXRa partner concentration 10 nM)
Outline: as §1

[10] = test system: PPARg:RXRa 90nM:30nM, anti-RXR (NR concentration 90 nM, RXRa partner concentration 30 nM)
Outline: as §1

[11] = test system: PPARg:RXRa DBDmut IVT, anti-RXR (DBD mutation: RXRa K156A/R161A, NR concentration 270 nM, RXRa partner concentration 90 nM)
Outline: as §1

[12] = test system: PPARg:RXRa IVT, anti-PPARg (NR concentration 270 nM, RXRa partner concentration 90 nM)
Outline: as §1

[13] = test system: PPARg DBDmut:RXRa IVT, anti-PPARg (DBD mutation: PPARg1 K132A/R137A, NR concentration 270 nM, RXRa partner concentration 90 nM)
Outline: as §1

[14] = test system: PPARg DBDmut IVT, anti-PPARg (DBD mutation: PPARg1 K132A/R137A, NR concentration 270 nM)
Outline: as §1

[15] = test system: PPARg homodimer (NR concentration 180 nM)
Outline: as §1

[16] = test system: PXR:RXRa (NR concentration 270 nM, RXRa partner concentration 90 nM)
Outline: as §1

[17] = test system: PXR homodimer (NR concentration 270 nM)
Outline: as §1

[18] = test system: RARa:RXR (NR concentration 270 nM, RXRa partner concentration 90 nM)
Outline: as §1

[19] = test system: RARa homodimer (NR concentration 270 nM)
Outline: as §1

[20] = test system: RARb:RXRa (NR concentration 270 nM, RXRa partner concentration 90 nM)
Outline: as §1

Row | Sequence | PBM binding z-score [1] | PBM binding z-score [2] | PBM binding z-score [3] | PBM binding z-score [4] | PBM binding z-score [5] | PBM binding z-score [6] | PBM binding z-score [7] | PBM binding z-score [8] | PBM binding z-score [9] | PBM binding z-score [10] | PBM binding z-score [11] | PBM binding z-score [12] | PBM binding z-score [13] | PBM binding z-score [14] | PBM binding z-score [15] | PBM binding z-score [16] | PBM binding z-score [17] | PBM binding z-score [18] | PBM binding z-score [19] | PBM binding z-score [20]
1 | TCTTGTAGATCAAGCAGGTTAAGAAGGCCTGAGT | 0.0541 | 0.0936 | -0.218 | 0.226 | -0.745 | 0.84 | -0.304 | 1.15 | 2.45 | 1.9 | 1.58 | 0.43 | 0.564 | 0.0402 | 0.079 | 0.386 | 0.0272 | 0.642 | -0.212 | 0.128
2 | TCTTGTAGATCCGCAGGTTAAGAAAGCTGGCCAA | 0.144 | 0.322 | -0.25 | 0.303 | -0.333 | 0.634 | -0.592 | 1.34 | 2.55 | 1.87 | 1.29 | -0.0295 | 0.383 | -0.621 | -0.223 | 0.161 | -1.09 | 0.597 | -0.725 | 0.136
3 | CGAACTAGGTCAGAACAGGACAGTAAAGGATGAT | 1.48 | 0.875 | -0.0273 | 0.738 | -0.326 | 3.33 | 5.37 | 4.63 | 1.83 | 3.65 | 7.08 | 7.22 | 1.86 | 1.17 | 1.1 | 1.02 | 0.0829 | 1.26 | 0.18 | 2.92
4 | TAGCCTAGGTCAGATCGGGCCACTATACGCTATA | 2.45 | 1.34 | -0.308 | 0.919 | -0.028 | 1.65 | 0.925 | 0.87 | -0.128 | 0.49 | 0.727 | 1.46 | -0.3 | -0.905 | 0.204 | 1.73 | -0.326 | 1.39 | -0.348 | 3.01
5 | TCTTGTTGGTCACGGAGGTCACACACGACGGGTA | 3.76 | 3.86 | 3.29 | 3.62 | 2.2 | 4.14 | 3.58 | 4.44 | 3.5 | 4.07 | 2.92 | 4.57 | 2.15 | 2.59 | 4.65 | 5 | 2.43 | 5.34 | 3.1 | 4.17
6 | TTACCAAGGTGTAAGGTCGTTGATGCACGCCTTG | 0.533 | 0.628 | -0.156 | 0.478 | -0.764 | 2.06 | 2.4 | 4.03 | 1.99 | 3.46 | -0.345 | 1.3 | 0.0676 | -0.033 | 0.125 | 1.1 | 0.267 | 1.38 | -0.417 | 1.09
7 | CATACAGGGTCAGCTAGGCCAGCGTAGGGACGGC | 4.29 | 2.94 | -0.144 | 1.98 | 0.387 | 4.38 | 3.25 | 2.9 | 0.559 | 2.04 | 1.15 | 2.23 | 0.338 | 0.666 | 1.25 | 2.09 | 0.247 | 2.95 | 0.0243 | 4.03
8 | CCGACTGGGGCGGAAAGGTTACCATACCATCCGG | 0.516 | 0.85 | 0.0346 | 1.23 | -0.589 | 2.08 | 1.41 | 2.7 | 0.707 | 1.99 | -0.0321 | 0.59 | -0.91 | -0.926 | 0.423 | 1.17 | -0.39 | 1.96 | -0.133 | 1.43
9 | CTCGAAAGATCGTGCTCAGGTGAGTATACCAAAC | -0.102 | -0.388 | -0.396 | -0.276 | -0.402 | -0.384 | -0.161 | -0.399 | -0.236 | -0.424 | -0.285 | -0.0174 | -0.0381 | 0.428 | 0.0271 | -0.467 | -0.289 | -0.00355 | -0.239 | -0.0571
10 | CGAACTAGGTCAAGGACAGAGAATCTCCGCACGC | 3.32 | 1.95 | -0.0711 | 1.25 | -0.37 | 4.47 | 7.55 | 6.28 | 3.62 | 5.63 | 8.21 | 8.28 | 3.36 | 1.6 | 1.59 | 0.886 | -0.0315 | 1.87 | 0.29 | 3.87
11 | CCTAGCAGGCCAATCTGGGACACTCAAGGCTTGA | 0.127 | -0.43 | -0.779 | -1.13 | -0.814 | -0.0365 | 0.255 | -0.496 | -0.884 | -0.673 | 3.13 | 2.73 | -0.765 | -0.94 | -0.694 | -0.828 | -0.916 | -0.753 | -0.862 | 0.0896
12 | CCATACAGGTGAGAAGGTAACTCAGCCTCGATTA | 0.317 | 0.251 | 0.308 | 0.309 | -0.0623 | 1.01 | 1.03 | 1.68 | 0.288 | 1.26 | 2.08 | 1.63 | 0.397 | 0.148 | 0.629 | 0.166 | 0.14 | 0.725 | 1.02 | 0.628
13 | ATATGTGGGTTAAGGGTCATTCAGGTTGGTTCGC | 5.26 | 4.74 | 3.07 | 4.91 | 2.59 | 6.53 | 11.6 | 9.82 | 10.4 | 11.3 | 7.01 | 7.51 | 2.4 | 2.39 | 3.88 | 5.53 | 3.93 | 6.07 | 3.29 | 3.59
14 | CCTAGCAGGCCAATCTGCGTCACTCAAGGCTTGA | -0.461 | -0.378 | -0.462 | -0.429 | -0.0755 | -0.332 | -0.41 | -1.08 | -1.19 | -1.21 | 1.32 | -0.303 | -1.31 | -0.968 | -0.505 | -0.683 | -0.513 | -0.426 | -0.164 | 0.0378
